# In paper PMC5540273 (PLoS ONE, 2017):
# Columns and labels:
# Settings in all cases: concentration: 1 μM, replicates: in singlicate; n = 1
# [1] = test system: FGR
# [2] = test system: FLT1
# [3] = test system: FLT3-autoinhibited
# [4] = test system: FLT3
# [5] = test system: FLT4
# [6] = test system: FRK
# [7] = test system: FYN
# [8] = test system: GAK
# [9] = test system: T1, GCN2(Kin.Dom.2,S808G)
# T1 construct: gene EIF2AK4
# [10] = test system: GRK1
# 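Note: KINOMEscan kinase panel screen.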
Structure (SMILES),%Inh [1],%Inh [2],%Inh [3],%Inh [4],%Inh [5],%Inh [6],%Inh [7],%Inh [8],%Inh [9],%Inh [10]
COc1cc(OC)cc(-c2cc3cnc(N)nc3nc2NC(=O)NC(C)(C)C)c1,0%,38%,0%,0%,73%,0%,1%,0%,3%,13%
O=C(Nc1ccc2c(c1)OCO2)NC1CCN(c2ccnc(NCc3ccc(F)cc3)n2)CC1 [GSK1379859],9%,15%,0%,0%,9%,0%,31%,4%,1%,0%
O=C(Nc1n[nH]c2nc(-c3ccccc3)c(Cl)cc12)C1CC1 [SB-734909],13%,9%,16%,2%,0%,0%,0%,0%,0%,37%
CC(C)(C)c1ccc(C(=O)Nc2cn3cc(-c4ccccc4)ccc3n2)cc1,0%,0%,0%,35%,0%,10%,0%,0%,8%,25%
CN1C(=O)C(Nc2ccccc2)=C(c2ccccc2)C1=O [SB-300079],0%,0%,0%,0%,0%,0%,0%,0%,6%,26%
Cc1c(Cn2c(C)nn3c(=O)cc(N4CCO[C@H](C)C4)nc23)cccc1C(F)(F)F [GSK2373690],0%,22%,0%,0%,0%,35%,14%,52%,3%,0%
Cc1nn2c(=O)cc(N3CCOCC3)nc2n1Cc1cccc(Cl)c1Cl [GSK2342769],24%,27%,9%,0%,34%,0%,0%,1%,3%,3%
Cc1nnc(-c2ccc(C)c(-c3ccc(C(=O)O)cc3)c2)o1 [GW608005],12%,20%,4%,0%,12%,0%,10%,5%,0%,0%
COc1ccc(-c2cc3c(C)nc(N)nc3n([C@H]3CC[C@H](OCCO)CC3)c2=O)cn1,14%,11%,0%,0%,0%,0%,0%,0%,0%,0%
COc1cc(Nc2nccc(N3CCC(NC(=O)C(C)c4ccc(Cl)cc4)C3)n2)cc(OC)c1OC (centres unmarked) [GSK1379757],26%,40%,0%,25%,7%,0%,0%,0%,0%,0%
CN1C(=O)C(Nc2cc(Cl)c(O)c(Cl)c2)=C(c2ccc(Cl)cc2)C1=O [SB-404321],0%,0%,0%,0%,0%,0%,0%,0%,6%,0%
CCC(=O)c1c(-c2ccccc2)c2cc(Cl)ccc2c(=O)n1Cc1cc(C(=O)NC2CC2)n(C)n1,20%,0%,0%,0%,1%,8%,0%,1%,0%,0%
O=C(Nc1n[nH]c2nc(-c3ccccc3)c(Br)cc12)C1CC1 [SB-708998],8%,25%,8%,1%,26%,0%,26%,11%,0%,0%
COC(=O)c1c(-c2ccccc2)c2cc(C)ccc2c(=O)n1Cc1ccccc1,2%,0%,13%,0%,0%,0%,0%,0%,0%,0%
Nc1nc(N)c2nc(-c3ccccc3)[nH]c2n1 [SKF-12778],30%,18%,7%,8%,22%,8%,0%,30%,23%,5%
COc1cc2ncn(-c3cc(OCc4ccncc4Br)c(C(N)=O)s3)c2cc1OC [GW854278],20%,0%,22%,26%,68%,8%,0%,58%,0%,0%
CCc1nc(-c2cccc(C)c2)c(-c2ccncc2)s1,19%,13%,0%,0%,0%,9%,0%,49%,3%,25%
